Source: PubChem BioAssay (NCATS)
Records with an inconclusive call do not appear. Active and inactive are the calls of the source. Calls follow the shape of the dose curve; as a rule, active = well fitted inhibition curve with a large enough effect; inconclusive = small, poorly fitted or top-dose-only effect; inactive = flat fitted curve, though single readings scatter.

Experiments:
Assay in all cases: qHTS profiling for inhibitors of Plasmodium falciparum proliferation (AID 504749); also: nearly all actives have a fitted effect of over 60% in size
Conditions in all cases: P. falciparum in erythrocytes, SYBR Green DNA, 72 h; series mostly up to 28.7 µM
[1] = test system: CP269
Summary of the method: (§1)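 P. falciparum-infected erythrocytes (0.3% parasitemia, 2.5% hematocrit) incubated with compound 72 h at 37 C, 5% CO2. Parasite DNA detected by SYBR Green after lysis, overnight at room temperature; normalised to 0.29 uM artemisinin and DMSO.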

[2] = test system: CP286
Summary of the method: as §1

[3] = test system: CP291
Summary of the method: as §1

[4] = test system: CP297
Summary of the method: as §1

[5] = test system: CP305
Summary of the method: as §1

[6] = test system: CP315
Summary of the method: as §1

[7] = test system: CP325
Summary of the method: as §1

[8] = test system: CP329
Summary of the method: as §1

[9] = test system: CP335
Summary of the method: as §1

[10] = test system: DFO2036
Summary of the method: as §1

[11] = test system: DIV14
Summary of the method: as §1

[12] = test system: DIV17
Summary of the method: as §1

[13] = test system: DIV30
Summary of the method: as §1

[14] = test system: Dd2
Summary of the method: as §1

[15] = test system: ECU
Summary of the method: as §1

[16] = test system: FAB9
Summary of the method: as §1

[17] = test system: GB4
Summary of the method: as §1

[18] = test system: HB3
Summary of the method: as §1

[19] = test system: ICS
Summary of the method: as §1

[20] = test system: JCK
Summary of the method: as §1

Measured: Potency

Cc1[nH]c(=O)c(C#N)cc1-c1ccncc1
inactive: [1] | [2] | [3] | [4] | [5] | [6] | [7] | [8] | [9] | [10] | [11] | [12] | [13] | [14] | [15] | [16] | [17] | [18] | [19] | [20]

CC(C)NCC(O)COc1ccc(COCCOC(C)C)cc1 (centres undefined)
inactive: [1] | [2] | [3] | [4] | [5] | [6] | [7] | [8] | [9] | [10] | [11] | [12] | [13] | [14] | [15] | [16] | [17] | [18] | [19] | [20]

O=c1n(CCCN2CCN(c3cccc(Cl)c3)CC2)nc2ccccn12
inactive: [1] | [2] | [3] | [4] | [5] | [6] | [7] | [8] | [9] | [10] | [11] | [12] | [13] | [14] | [15] | [16] | [17] | [18] | [19] | [20]

N=c1nc(N2CCCCC2)cc(N)n1O
inactive: [1] | [2] | [3] | [4] | [5] | [6] | [7] | [8] | [9] | [10] | [11] | [12] | [13] | [14] | [15] | [16] | [17] | [18] | [19] | [20]

CCc1ccc(CCOc2ccc(CC3SC(=O)NC3=O)cc2)nc1 (centres undefined)
inactive: [1] | [2] | [3] | [4] | [5] | [6] | [7] | [8] | [9] | [10] | [11] | [12] | [13] | [14] | [15] | [16] | [17] | [18] | [19] | [20]

NS(=O)(=O)c1cc2c(cc1Cl)NC=NS2(=O)=O
inactive: [1] | [2] | [3] | [4] | [5] | [6] | [7] | [8] | [9] | [10] | [11] | [12] | [13] | [14] | [15] | [16] | [17] | [18] | [19] | [20]

Nc1nc2c(ncn2COCCO)c(=O)[nH]1
inactive: [1] | [2] | [3] | [4] | [5] | [6] | [7] | [8] | [9] | [10] | [11] | [12] | [13] | [14] | [15] | [16] | [17] | [18] | [19] | [20]

O=C1CCC(N2C(=O)c3ccccc3C2=O)C(=O)N1 (centres undefined)
inactive: [1] | [2] | [3] | [4] | [5] | [6] | [7] | [8] | [9] | [10] | [11] | [12] | [13] | [14] | [15] | [16] | [17] | [18] | [19] | [20]

NNCCc1ccccc1
inactive: [1] | [2] | [3] | [4] | [5] | [6] | [7] | [8] | [9] | [10] | [11] | [12] | [13] | [14] | [15] | [16] | [17] | [18] | [20]

CC(C[N+](C)(C)C)OC(N)=O (centres undefined)
inactive: [1] | [2] | [3] | [4] | [5] | [6] | [7] | [8] | [9] | [10] | [11] | [12] | [13] | [14] | [15] | [16] | [17] | [18] | [19] | [20]
